Experimental data: PubChem BioAssay AID624255 (Broad Institute, 2012)
Screen size: about 77,000 compounds; about 4,600 (6%) were called active. Another 1% or so got no clear call; they are omitted. This excerpt belongs to a sample that is enriched for actives. Unmarked numbers belong to inactive results.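 Rule for the calls: active = mean inhibition above about 93%, with at least 55% of replicates each passing it (limit read from the data, passing the limit was not always enough); inconclusive = only one of those two conditions holds; inactive = neither condition holds.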

Assay: T. cruzi intracellular proliferation inhibitors, primary screen, cell-based, beta-gal Tulahuen parasites, NIH3T3 host, luminescence (AID 624255)
Conditions: T. cruzi beta-gal in NIH3T3, GalScreen luminescence, 90 h; at 8.34 µM; stronger effect = higher value

SMILES | inhibition
C[C@@H]1CN([C@H](C)CO)C(=O)c2cc(NS(=O)(=O)c3ccccc3)ccc2O[C@@H](C)CCCCO[C@@H]1CN(C)C(=O)CCC(F)(F)F | -2.2%
Cc1ccc(-c2ccc3c(c2)O[C@H](CN(C)C)[C@@H](C)CN([C@@H](C)CO)S3(=O)=O)cc1 | 71.8%
COCC(=O)N1C[C@@H]2[C@H](c3ccccc31)[C@@H](CO)N2C(=O)C1CC1 | 65.2%
C[C@H]1CN([C@@H](C)CO)C(=O)c2cc(NC(=O)C3CC3)ccc2O[C@@H]1CN(C)Cc1ccc(Oc2ccccc2)cc1 | 66.9%
CCC(=O)N(C)C[C@@H]1Oc2cc(-c3ccccc3OC)ccc2S(=O)(=O)N([C@H](C)CO)C[C@H]1C | 52.7%
O=C(C[C@H]1CC[C@@H]2[C@H](COC[C@H](O)CN2Cc2ccc(Oc3ccccc3)cc2)O1)N1CCN(c2ccccc2)CC1 | 117% (active)
COc1ccc(CN(C)C[C@@H]2OCCCC[C@H](C)Oc3ccc(NS(C)(=O)=O)cc3C(=O)N([C@@H](C)CO)C[C@H]2C)cc1 | 0.374%
C[C@@H]1CCCCO[C@H](CN(C)Cc2ccccc2)[C@@H](C)CN([C@H](C)CO)C(=O)c2cc(NS(=O)(=O)c3ccc(Cl)cc3)ccc2O1 | -26.9%
CN1[C@H](C(=O)N2CCc3ccccc3C2)[C@@H](CO)[C@@H]2Cn3c(ccc(-c4cncnc4)c3=O)[C@@H]21 | 79.8%
C[C@@H]1CCCCO[C@H](CN(C)Cc2ccccc2)[C@H](C)CN([C@H](C)CO)C(=O)c2cc(NS(=O)(=O)c3ccc(Cl)cc3)ccc2O1 | 109% (active)
COc1ccc(NC(=O)N(C)C[C@H]2OCCCC[C@H](C)Oc3ccc(NC(=O)Nc4ccc(C(F)(F)F)cc4)cc3C(=O)N([C@@H](C)CO)C[C@@H]2C)cc1 | 110% (active)
O=C(NCC1CC1)[C@H]1[C@H](CO)[C@H]2Cn3c(ccc(/C=C/c4ccccc4)c3=O)[C@@H]1N2C(=O)C1CCC1 | -126%
COc1cccc(-c2ccc3n(c2=O)C[C@H]2[C@H](CO)[C@@H](C(=O)N4CCCCC4)N(C)[C@@H]32)c1 | 13.1%
C[C@@H]1CCCCO[C@H](CN(C)S(=O)(=O)c2ccc(Cl)cc2)[C@@H](C)CN([C@H](C)CO)C(=O)c2cc(NC(=O)Nc3ccc4c(c3)OCO4)ccc2O1 | 82.9%
C[C@H](CO)N1C[C@H](C)[C@@H](CN(C)S(=O)(=O)c2cccc(F)c2)OCc2ccccc2-c2c(n(C)c3ccccc23)C1=O | 98% (active)
CCCC(=O)Nc1ccc2c(c1)OC[C@@H](C)N(CC1CCOCC1)C[C@H](C)[C@H](OC)CN(C)C2=O | 7.69%
C[C@@H]1CCCCO[C@@H](CN(C)C(=O)Nc2ccc(F)cc2)[C@H](C)CN([C@@H](C)CO)C(=O)c2cc(NS(C)(=O)=O)ccc2O1 | 23.8%
CN(C)C(=O)C[C@@H]1CC[C@H](NC(=O)NC2CCCC2)[C@H](CO)O1 | -49.3%
Cc1ccc(S(=O)(=O)N[C@H]2CC[C@@H](CC(=O)NCCCN(C)C)O[C@H]2CO)cc1 | -52%
C[C@H]1CN([C@@H](C)CO)C(=O)CCCn2nncc2CO[C@H]1CN(C)Cc1ccccc1 | -4.75%

SMILES | inhibition
OC[C@@H]1[C@@H](c2ccc(C#CC3(O)CCCC3)cc2)[C@@H]2CN(Cc3cncnc3)CCCCN12 | 18.1%
CO[C@@H]1CC[C@@H]2CCOc3ccc(C#N)cc3C(=O)N(C)C[C@@H](C)C(=O)N(C)C[C@@H]1O2 | 9.86%
COc1ccc(NC(=O)N(C)C[C@H]2Oc3cc(-c4ccncc4)ccc3S(=O)(=O)N([C@@H](C)CO)C[C@H]2C)cc1 | 53.3%
C[C@H]1CN([C@@H](C)CO)S(=O)(=O)c2ccc(C#CCN(C)C)cc2O[C@H]1CN(C)C(=O)c1ccccc1F | 36.4%
O=C(CN1CCOCC1)N1CCCCN2[C@H](CO)[C@H](c3ccc(Br)cc3)[C@H]2C1 | 36%
C[C@H](CO)N1C[C@H](C)[C@H](CN(C)C(=O)C2CC2)Oc2ncc(C#Cc3ccccc3)cc2C1=O | 60.3%
C[C@@H]1CN([C@H](C)CO)C(=O)c2cccc(NC(=O)c3cnccn3)c2O[C@@H]1CN(C)Cc1ccc(C(=O)Nc2ccccc2N)cc1 | 109% (active)
COc1ccc(NC(=O)N[C@H]2C=C[C@H](CC(=O)NCc3ccccn3)O[C@H]2CO)cc1 | -16.1%
CCN(C[C@H]1[C@H](c2ccccc2)[C@H](CO)N1C(=O)C1CC1)C(=O)NC1CCCC1 | 96.5% (active)
O=C(C[C@H]1CC[C@H]2[C@@H](COC[C@@H](O)CN2Cc2cccc(C(F)(F)F)c2)O1)NCc1ccncc1 | 73.9%
CO[C@H]1CN(C)C(=O)c2cc(NS(C)(=O)=O)ccc2OC[C@@H](C)N(C)C[C@@H]1C | 13.7%
C[C@@H]1CN([C@@H](C)CO)C(=O)c2cc(C#Cc3ccccc3)cnc2O[C@H]1CN(C)C(=O)c1ccccn1 | 108% (active)
CCCNC(=O)Nc1ccc2c(c1)C(=O)N(C)[C@H]1CC[C@H](CC(=O)NC3CCC3)O[C@H]1CO2 | 57.7%
O=C(Nc1cc(Cl)cc(Cl)c1)N[C@H]1CC[C@@H](CCNS(=O)(=O)c2cccc(F)c2)O[C@H]1CO | 117% (active)
CC(C)NC(=O)Nc1ccc2c(c1)C(=O)N([C@H](C)CO)C[C@@H](C)[C@@H](CN(C)S(=O)(=O)c1ccc(Cl)cc1)OCCCC[C@H](C)O2 | 55%
CO[C@@H]1CN(C)C(=O)c2ccc(NS(=O)(=O)c3cn(C)cn3)cc2OC[C@H](C)N(CCC(F)(F)F)C[C@@H]1C | 40.1%
COCC#Cc1ccc([C@H]2[C@H](CO)N3CCCCN(Cc4ccncc4)C[C@@H]23)cc1 | 37.4%
COc1ccc(NC(=O)N(C)C[C@H]2Oc3cc(-c4ccncc4)ccc3S(=O)(=O)N([C@H](C)CO)C[C@H]2C)cc1 | 70.2%
CCC(=O)N1C[C@H](C)[C@H](OC)CN(C)C(=O)c2ccc(NC(=O)Nc3ccccc3)cc2OC[C@H]1C | -75.2%
C[C@@H]1CN([C@@H](C)CO)C(=O)c2cc(-c3cncnc3)cnc2O[C@H]1CN(C)C(=O)c1cccc(F)c1 | 0.0585%
